From the supplement of paper PMC10849652
Targets with a hit are over-represented here; the source holds about 7,900 in all. About 0.6% of all pairs of compound and target were hits.

Tests used:
Test in all cases: log2 fold change, soluble protein after heating vs DMSO (PISA); higher = thermal stabilisation; K562 cells, 10 uM, 30 min; active = over 0.2 and 3.5 SD of the protein, either way, in both replicates (recomputed)
[1] = compound: C#Cc1cccc(Nc2ncnc3cc(OCCOC)c(OCCOC)cc23)c1 [erlotinib]
Outline: (§1)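 Soluble protein was quantified by TMTpro 16plex LC-MS/MS after channel sums were equalised. It was obtained as the supernatant after 21,000xg for 90 min from pooled aliquots of K562 cells (2×10^6 cells/mL, 10 μM compound, 30 min) heated for 3 min across 48°C-58°C and extracted in PBS with 0.5% NP-40 at 4°C. Thermal stability values are relative to control samples and come from duplicates. They are given as log2 fold changes.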

[2] = compound: C/C(=N\NC(=O)C1=CC(=CC=C1)S(=O)(=O)N2CCOCC2)/C3=C(C=CC(=C3)Cl)O
Outline: as §1

[3] = compound: C1=CC(=C(C=C1Cl)C2=NC3=NC=CN=C3C(=N2)NC4=CC=NC=C4)F
Outline: as §1

[4] = compound: C1=CC(=CC=C1C2=NC3=C(N2)C=C(C=C3)C(=O)N)OC4=CC=C(C=C4)Cl
Outline: as §1

[5] = compound: C1=CC2=C(C=CC(=C2)/C=C\3/C(=O)NC(=NCC4=CC=CS4)S3)N=C1
Outline: as §1

[6] = compound: C1=CC2=NC=CN=C2C=C1/C=C/3\C(=O)NC(=O)S3
Outline: as §1

[7] = compound: C1=CC=C(C=C1)C2=NC(=C(N2)C3=CC=NC=C3)C4=CC(=C(C=C4)Cl)O
Outline: as §1

[8] = compound: C1=CC=C2C(=C1)C3=NNC4=CC=CC(=C43)C2=O
Outline: as §1

[9] = compound: C1CCN(C1)C(=O)NC2=CC=CC(=C2)NC3=NC=C(C(=N3)NCCC4=CN=CN4)Br
Outline: as §1

[10] = compound: C1CN(CCC1(CC2=CC=C(C=C2)Cl)N)C3=NC=NC4=C3C=CN4
Outline: as §1

Measured: log2 fold change

UFD1 isoform 1 (UniProt Q92890)
inactive: [1] 0.001 | [2] 0.019 | [3] 0.051 | [4] -0.008 | [5] 0.012 | [6] 0.015 | [7] -0.01 | [8] -0.021 | [9] -0.036 | [10] 0.024

UBE2S (UniProt Q16763)
inactive: [1] 0.01 | [2] 0.064 | [3] -0.025 | [4] -0.021 | [5] 0.052 | [6] 0.014 | [7] -0.008 | [8] 0.014 | [9] -0.02 | [10] 0.029

WDHD1 (UniProt O75717)
UniProt O75717, sequence (O75717 whole entry, looked up): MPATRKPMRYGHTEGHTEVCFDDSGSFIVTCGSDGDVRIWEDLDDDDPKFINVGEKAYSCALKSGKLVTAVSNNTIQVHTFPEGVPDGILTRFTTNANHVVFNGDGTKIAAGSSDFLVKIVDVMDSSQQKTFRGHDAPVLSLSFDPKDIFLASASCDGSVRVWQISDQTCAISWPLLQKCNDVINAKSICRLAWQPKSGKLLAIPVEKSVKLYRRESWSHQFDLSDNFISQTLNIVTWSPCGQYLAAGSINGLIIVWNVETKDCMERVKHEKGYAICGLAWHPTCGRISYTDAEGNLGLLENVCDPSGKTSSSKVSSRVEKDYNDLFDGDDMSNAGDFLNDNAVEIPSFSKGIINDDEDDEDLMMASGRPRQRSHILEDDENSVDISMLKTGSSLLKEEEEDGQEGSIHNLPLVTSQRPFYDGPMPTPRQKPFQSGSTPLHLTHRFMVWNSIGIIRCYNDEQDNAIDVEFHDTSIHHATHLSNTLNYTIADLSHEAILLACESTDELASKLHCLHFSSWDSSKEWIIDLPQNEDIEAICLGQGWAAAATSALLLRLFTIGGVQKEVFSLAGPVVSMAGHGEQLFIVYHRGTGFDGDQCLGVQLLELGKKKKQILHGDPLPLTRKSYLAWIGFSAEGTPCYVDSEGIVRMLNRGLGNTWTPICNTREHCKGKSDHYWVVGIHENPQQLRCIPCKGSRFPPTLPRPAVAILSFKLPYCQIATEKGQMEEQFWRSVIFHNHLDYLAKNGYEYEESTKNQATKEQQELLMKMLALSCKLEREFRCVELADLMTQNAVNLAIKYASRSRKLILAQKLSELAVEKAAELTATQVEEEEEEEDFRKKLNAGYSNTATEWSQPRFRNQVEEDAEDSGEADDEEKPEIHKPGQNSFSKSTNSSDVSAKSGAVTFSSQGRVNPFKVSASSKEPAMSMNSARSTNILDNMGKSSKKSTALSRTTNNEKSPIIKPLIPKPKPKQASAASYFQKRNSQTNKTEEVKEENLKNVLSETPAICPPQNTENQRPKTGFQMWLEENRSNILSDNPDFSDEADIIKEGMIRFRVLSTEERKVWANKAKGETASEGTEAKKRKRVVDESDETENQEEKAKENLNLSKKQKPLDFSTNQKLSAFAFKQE
inactive: [1] 0.007 | [2] 0.173 | [3] 0.093 | [4] -0.002 | [5] 0.026 | [6] 0.038 | [7] -0.02 | [8] -0.028 | [9] -0.031 | [10] -0.013

TRIM28 (UniProt Q13263)
inactive: [1] 0.001 | [2] 0.077 | [3] 0.041 | [4] -0.023 | [5] -0.021 | [6] 0.018 | [7] -0.023 | [8] 0.004 | [9] -0.013 | [10] -0.026

TTC33 (UniProt Q6PID6)
UniProt Q6PID6, sequence (Q6PID6 whole entry, looked up): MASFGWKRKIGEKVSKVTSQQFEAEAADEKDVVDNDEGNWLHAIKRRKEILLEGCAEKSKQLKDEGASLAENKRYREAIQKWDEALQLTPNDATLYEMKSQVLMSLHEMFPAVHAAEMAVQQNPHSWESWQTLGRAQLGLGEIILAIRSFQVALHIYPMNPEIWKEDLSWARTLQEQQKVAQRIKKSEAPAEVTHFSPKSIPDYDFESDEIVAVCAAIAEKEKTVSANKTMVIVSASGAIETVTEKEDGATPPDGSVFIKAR
inactive: [1] 0.065 | [2] -0.035 | [3] 0.019 | [4] 0.001 | [5] 0.176 | [6] -0.107 | [7] -0.045 | [8] -0.038

TRABD (UniProt Q9H4I3)
inactive: [1] -0.057 | [2] -0.023 | [3] -0.029 | [4] 0.016 | [5] 0.032 | [6] -0.049 | [7] 0.121 | [8] 0.074 | [9] -0.077 | [10] 0.071

TNPO2 (UniProt O14787)
inactive: [1] 0.075 | [2] 0.115 | [3] 0.033 | [4] -0.064 | [5] 0.077 | [6] 0.017 | [7] 0.018 | [8] -0.008 | [9] 0.027 | [10] -0.008

TMEM268 isoform 3 (UniProt Q5VZI3)
inactive: [1] -0.161 | [2] 0.061 | [3] -0.166 | [4] 0.054 | [5] 0.024 | [6] -0.138 | [7] 0.118 | [8] -0.21 | [9] 0.13 | [10] 0.045

VPS28 (UniProt Q9UK41)
inactive: [1] -0.072 | [2] 0.031 | [3] 0.27 | [4] -0.011 | [5] 0.009 | [6] 0.023 | [7] 0.009 | [8] 0.001 | [9] -0.091 | [10] -0.043

VPS16 (UniProt Q9H269)
inactive: [1] 0.104 | [2] 0.128 | [3] -0.004 | [4] -0.034 | [5] 0.093 | [6] 0.087 | [7] -0.031 | [8] -0.018 | [9] -0.007 | [10] -0.128

TMEM173 (UniProt Q86WV6)
inactive: [1] 0.028 | [2] 0.018 | [3] -0.012 | [4] -0.078 | [5] 0.068 | [6] 0.019 | [7] -0.044 | [8] -0.032 | [9] 0.02 | [10] -0.05

TTC4 (UniProt O95801)
inactive: [1] 0.094 | [2] 0.081 | [3] 0.016 | [4] 0.005 | [5] 0.061 | [6] -0.007 | [7] 0.081 | [8] 0.025 | [9] -0.057 | [10] -0.018

WDR41 (UniProt Q9HAD4)
inactive: [1] 0.039 | [2] 0.038 | [3] 0.128 | [4] 0.026 | [5] -0.016 | [6] 0.019 | [7] -0.005 | [8] -0.07 | [9] -0.012 | [10] 0.073

USP9X (UniProt Q93008)
inactive: [1] 0.012 | [2] 0.06 | [3] -0.012 | [4] -0.029 | [5] 0.026 | [6] 0.008 | [7] 0.013 | [8] -0.033 | [9] 0.002 | [10] -0.002

UGDH (UniProt O60701)
UniProt O60701, sequence (O60701 whole entry, looked up): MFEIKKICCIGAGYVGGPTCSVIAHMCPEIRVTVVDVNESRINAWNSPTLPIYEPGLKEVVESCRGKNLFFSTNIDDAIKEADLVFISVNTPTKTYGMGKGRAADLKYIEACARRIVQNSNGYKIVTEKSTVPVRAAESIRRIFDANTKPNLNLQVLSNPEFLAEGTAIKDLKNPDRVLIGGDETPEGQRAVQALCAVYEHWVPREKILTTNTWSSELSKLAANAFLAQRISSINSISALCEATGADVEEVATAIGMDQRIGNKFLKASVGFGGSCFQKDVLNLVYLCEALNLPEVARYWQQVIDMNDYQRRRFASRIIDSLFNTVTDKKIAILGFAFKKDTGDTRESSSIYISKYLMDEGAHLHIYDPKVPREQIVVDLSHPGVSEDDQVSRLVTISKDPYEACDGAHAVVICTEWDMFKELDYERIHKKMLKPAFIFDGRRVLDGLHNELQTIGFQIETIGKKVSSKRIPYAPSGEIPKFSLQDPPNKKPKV
inactive: [1] 0.004 | [2] 0.134 | [3] 0.128 | [4] 0.023 | [5] 0.046 | [6] -0.174 | [7] 0.017 | [8] 0.043 | [9] -0.063 | [10] 0.009

TMEM192 (UniProt Q8IY95)
inactive: [1] 0.044 | [2] -0.017 | [3] 0.011 | [4] -0.008 | [5] -0.011 | [6] 0.067 | [7] 0.011 | [8] -0.017 | [9] 0.039 | [10] 0.038

TXNL1 (UniProt O43396)
inactive: [1] -0.012 | [2] 0.096 | [3] 0.009 | [4] -0.031 | [5] -0.011 | [6] -0.018 | [7] 0.014 | [8] 0.016 | [9] -0.001 | [10] -0.077

TOMM5 isoform 2 (UniProt Q8N4H5)
UniProt Q8N4H5, sequence (Q8N4H5 whole entry, looked up): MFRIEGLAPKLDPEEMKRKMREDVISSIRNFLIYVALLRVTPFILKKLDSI
active: [3] 0.378
inactive: [1] -0.115 | [2] 0.063 | [4] 0.134 | [5] 0 | [6] 0.052 | [7] -0.123 | [8] -0.003 | [9] -0.038 | [10] -0.047

VPS18 (UniProt Q9P253)
inactive: [1] 0.026 | [2] 0.065 | [3] 0.019 | [4] 0.023 | [5] 0.04 | [6] 0.04 | [7] -0.086 | [8] -0.012 | [9] -0.006 | [10] -0.024

UBE4A isoform 2 (UniProt Q14139)
inactive: [1] 0.012 | [2] 0.148 | [3] 0.083 | [4] -0.11 | [5] 0.012 | [6] 0.083 | [7] -0.039 | [8] -0.301 | [9] -0.018 | [10] -0.132

UXT isoform 2 (UniProt Q9UBK9)
inactive: [2] -0.263 | [3] 0.078 | [4] 0.113 | [5] 0.061 | [6] -0.044 | [7] -0.053 | [8] 0.012 | [9] -0.036 | [10] -0.086
active: [1] 0.925

WASH2P (UniProt Q6VEQ5)
inactive: [1] 0.005 | [2] -0.02 | [3] -0.084 | [4] 0.003 | [5] 0.041 | [6] 0.038 | [7] 0.014 | [8] 0.011 | [9] 0.117 | [10] 0.013

TXNRD1 (UniProt Q16881)
UniProt Q16881, sequence (Q16881 whole entry, looked up): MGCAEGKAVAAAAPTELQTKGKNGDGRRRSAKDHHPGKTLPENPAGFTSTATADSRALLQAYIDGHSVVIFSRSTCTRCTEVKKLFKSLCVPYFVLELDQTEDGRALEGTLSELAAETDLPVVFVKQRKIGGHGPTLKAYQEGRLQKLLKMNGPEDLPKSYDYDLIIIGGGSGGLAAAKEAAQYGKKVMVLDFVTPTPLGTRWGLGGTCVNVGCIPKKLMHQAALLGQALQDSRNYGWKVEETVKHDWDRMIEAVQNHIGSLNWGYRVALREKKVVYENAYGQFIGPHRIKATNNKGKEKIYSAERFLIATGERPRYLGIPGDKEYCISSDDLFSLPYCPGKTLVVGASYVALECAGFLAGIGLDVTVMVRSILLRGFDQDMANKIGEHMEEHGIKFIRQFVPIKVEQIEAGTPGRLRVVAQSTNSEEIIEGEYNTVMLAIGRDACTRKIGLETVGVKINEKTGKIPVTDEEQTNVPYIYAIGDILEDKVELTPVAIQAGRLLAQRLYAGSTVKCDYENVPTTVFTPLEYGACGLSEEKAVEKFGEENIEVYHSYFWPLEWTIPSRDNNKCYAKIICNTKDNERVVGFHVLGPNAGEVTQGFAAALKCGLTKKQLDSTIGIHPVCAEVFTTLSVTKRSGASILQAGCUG
inactive: [1] 0.021 | [2] 0.049 | [3] 0.057 | [4] -0.006 | [5] 0.009 | [6] 0.074 | [7] 0.027 | [8] 0.019 | [9] 0.005 | [10] 0.046

UPF3B (UniProt Q9BZI7)
active: [3] -0.703
inactive: [1] -0.108 | [2] -0.149 | [4] 0.088 | [5] -0.053 | [6] -0.072 | [7] -0.019 | [8] -0.016 | [9] 0.117 | [10] -0.097

UTP14A (UniProt Q9BVJ6)
inactive: [1] -0.142 | [2] -0.15 | [3] -0.301 | [4] 0.06 | [5] -0.075 | [6] -0.005 | [7] -0.06 | [8] -0.045 | [9] 0.006 | [10] -0.155

USP25 isoform 3 (UniProt Q9UHP3)
inactive: [1] 0.007 | [2] 0.086 | [3] 0.02 | [4] 0.002 | [5] 0.028 | [6] 0.005 | [7] -0.024 | [8] 0.011 | [9] -0.038 | [10] 0.043

TRMT61A (UniProt Q96FX7)
active: [3] -0.354
inactive: [1] -0.03 | [2] -0.062 | [4] 0.087 | [5] -0.059 | [6] -0.07 | [7] -0.017 | [8] -0.046 | [9] 0.054 | [10] 0.054

UHRF1BP1 (UniProt Q6BDS2)
inactive: [1] -0.018 | [2] -0.01 | [3] 0.011 | [4] 0.033 | [5] 0.001 | [6] 0.008 | [7] -0.017 | [8] -0.009 | [9] -0.013 | [10] 0.008

TRAPPC8 (UniProt Q9Y2L5)
inactive: [1] 0.024 | [2] 0.118 | [3] -0.012 | [4] 0.027 | [5] 0.094 | [6] -0.007 | [7] -0.068 | [8] -0.018 | [9] -0.011 | [10] -0.036

TPR (UniProt P12270)
UniProt P12270, sequence (P12270 whole entry, looked up): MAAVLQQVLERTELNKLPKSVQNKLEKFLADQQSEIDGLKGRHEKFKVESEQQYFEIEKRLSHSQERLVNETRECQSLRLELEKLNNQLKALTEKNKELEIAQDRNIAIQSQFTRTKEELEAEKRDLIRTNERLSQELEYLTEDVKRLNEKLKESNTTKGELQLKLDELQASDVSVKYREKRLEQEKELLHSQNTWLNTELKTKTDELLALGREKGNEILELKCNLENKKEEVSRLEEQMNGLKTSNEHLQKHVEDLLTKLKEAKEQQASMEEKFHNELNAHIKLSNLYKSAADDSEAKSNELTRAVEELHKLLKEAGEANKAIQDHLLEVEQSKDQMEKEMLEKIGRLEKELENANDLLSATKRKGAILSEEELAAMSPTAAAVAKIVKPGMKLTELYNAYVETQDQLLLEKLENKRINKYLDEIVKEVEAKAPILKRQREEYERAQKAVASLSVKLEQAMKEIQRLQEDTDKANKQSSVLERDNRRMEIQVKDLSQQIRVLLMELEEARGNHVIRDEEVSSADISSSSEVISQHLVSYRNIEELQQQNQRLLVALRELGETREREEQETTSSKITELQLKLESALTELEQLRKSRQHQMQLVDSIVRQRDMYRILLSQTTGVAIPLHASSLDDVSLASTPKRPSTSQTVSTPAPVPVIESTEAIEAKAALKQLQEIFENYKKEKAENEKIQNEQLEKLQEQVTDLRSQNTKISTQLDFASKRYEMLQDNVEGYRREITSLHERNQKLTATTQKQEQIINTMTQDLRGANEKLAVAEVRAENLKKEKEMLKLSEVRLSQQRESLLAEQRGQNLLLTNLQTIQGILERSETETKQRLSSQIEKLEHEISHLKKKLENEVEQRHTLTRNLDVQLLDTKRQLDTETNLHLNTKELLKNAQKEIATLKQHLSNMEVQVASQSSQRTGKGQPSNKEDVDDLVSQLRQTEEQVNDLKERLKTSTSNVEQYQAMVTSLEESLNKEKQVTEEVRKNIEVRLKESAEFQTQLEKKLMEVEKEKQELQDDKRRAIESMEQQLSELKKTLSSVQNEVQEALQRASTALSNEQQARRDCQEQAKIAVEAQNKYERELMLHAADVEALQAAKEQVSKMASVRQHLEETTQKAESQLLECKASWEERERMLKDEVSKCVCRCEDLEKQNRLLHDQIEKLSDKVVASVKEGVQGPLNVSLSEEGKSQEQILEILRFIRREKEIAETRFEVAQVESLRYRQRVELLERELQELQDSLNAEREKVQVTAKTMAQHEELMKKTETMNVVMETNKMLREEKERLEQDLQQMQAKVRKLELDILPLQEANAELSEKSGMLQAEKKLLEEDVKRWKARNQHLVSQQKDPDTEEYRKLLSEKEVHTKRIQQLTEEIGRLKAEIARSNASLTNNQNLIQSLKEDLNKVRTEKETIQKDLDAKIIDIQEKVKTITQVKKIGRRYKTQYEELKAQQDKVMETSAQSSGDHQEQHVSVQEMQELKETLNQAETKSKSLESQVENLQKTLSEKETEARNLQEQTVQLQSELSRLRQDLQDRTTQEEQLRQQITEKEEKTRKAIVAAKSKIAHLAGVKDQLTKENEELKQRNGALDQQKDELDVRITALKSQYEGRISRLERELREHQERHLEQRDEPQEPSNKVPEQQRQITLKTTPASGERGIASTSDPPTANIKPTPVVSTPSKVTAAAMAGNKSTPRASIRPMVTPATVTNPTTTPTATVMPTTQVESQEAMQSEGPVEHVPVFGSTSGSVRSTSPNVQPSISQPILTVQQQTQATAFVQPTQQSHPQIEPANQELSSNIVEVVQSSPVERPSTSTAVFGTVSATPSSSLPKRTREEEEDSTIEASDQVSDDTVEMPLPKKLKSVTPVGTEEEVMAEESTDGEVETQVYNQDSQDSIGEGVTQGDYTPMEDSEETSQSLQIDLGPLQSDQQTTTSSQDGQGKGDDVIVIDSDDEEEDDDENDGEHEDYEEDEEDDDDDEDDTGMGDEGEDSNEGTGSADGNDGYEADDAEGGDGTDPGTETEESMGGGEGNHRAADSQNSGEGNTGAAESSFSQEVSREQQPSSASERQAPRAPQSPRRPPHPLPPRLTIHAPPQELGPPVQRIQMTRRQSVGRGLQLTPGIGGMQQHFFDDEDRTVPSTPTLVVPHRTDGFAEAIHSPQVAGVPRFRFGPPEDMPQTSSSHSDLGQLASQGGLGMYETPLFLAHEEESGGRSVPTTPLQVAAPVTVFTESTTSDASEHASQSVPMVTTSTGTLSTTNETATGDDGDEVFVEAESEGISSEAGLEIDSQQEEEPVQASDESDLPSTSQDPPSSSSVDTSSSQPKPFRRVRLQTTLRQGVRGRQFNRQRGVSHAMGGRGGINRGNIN
inactive: [1] -0.113 | [2] 0.023 | [3] -0.001 | [4] -0.011 | [5] -0.098 | [6] 0.174 | [7] -0.104 | [8] -0.118 | [9] 0 | [10] -0.142
